# Measured values: PubChem BioAssay (NCATS)
# “And” between values parts separate entries of the source, which are not always exact repeats. Identical values can stand only once. Records with an inconclusive call do not appear. Entries that show only a call come without a potency. The source made the active and inactive calls. Unless noted, calls come from the whole dose curve; as a rule, active = well fitted curve in the direction sought with a large enough effect; inconclusive = small, poorly fitted or top-dose-only effect, or another doubt; inactive = no such curve, though single readings can be large; an effect the other way counts as inactive or inconclusive.
# What was measured:
# [1] = molecular target: Thyroid hormone receptor beta (Homo sapiens) (UniProt P10828); assay: qHTS assay for small molecule agonists of thyroid hormone receptor beta signaling (AID 588545; calls by dose curve)
# In short: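 Agonist-mode beta-lactamase reporter assay, HEK 293 cells, 2% charcoal/dextran FBS; cells plated 4 hrs, compound 18 hrs at 37 C, CCF4 2 hrs RT. Normalized to 10 nM T3 (100%) and DMSO (0%); Hill fit gives EC50, efficacy.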
# [2] = molecular target: Thyroid hormone receptor beta (Homo sapiens) (UniProt P10828); assay: qHTS assay for small molecule antagonists of thyroid hormone receptor beta signaling (AID 588547; active = well fitted inhibition curve with a large enough effect in the signal ratio, with a control signal flat, not every such curve was filed as active; the % refers to the signal ratio;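 note: cells stimulated with 0.4 nM T3 agonist during compound exposure; series mostly up to about 77 µM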); details: TR-UAS-bla HEK293, beta-lactamase ratio, antagonist mode, 18 h
# In short: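 TR-UAS-bla GripTite HEK293 cells in 2% charcoal/dextran FBS medium; compounds 0.59 nM to 92 uM with T3 at 0.4nM final, 18 h at 37 C. Beta-lactamase read by CCF4 fluorescence (460/530 nm); Hill fits gave IC50 and efficacy.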
# [3] = molecular target: Voltage-gated inwardly rectifying potassium channel KCNH2 (Homo sapiens) (UniProt Q12809); assay: qHTS Assay for Small Molecule Inhibitors of the Human hERG Channel Activity (AID 588834);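 note: top concentration of the series differs between compounds; lower thallium flux fluorescence means stronger hERG block; nearly all actives have a fitted effect of over 50% in size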
# In short: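 U2OS cells BacMam-transduced with hERG, 2000 cells/well, compound ~10 min at 37 °C before stimulation buffer. FluxOR thallium flux fluorescence read kinetically on FDSS; decrease indicates block; AC50 from Hill fits.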
# [4] = molecular target: Luciferin 4-monooxygenase (Photinus pyralis) (UniProt P08659); assay: Biochemical firefly luciferase enzyme assay for NPC (AID 624030); note: nearly all actives have a fitted effect of over 70% in size; note: potency is the fitted concentration of half-maximal effect
# In short: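 Purified P. pyralis luciferase at 10 nM in 50 mM Tris Acetate (final), luminescence read within 5 minutes of enzyme addition to compounds. Activity normalised to PTC124 versus DMSO; concentration-response curves classed by r2, magnitude and activity.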
# [5] = S16 Schwann cell viability assay (CellTiter-Glo assay) (AID 624031);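 note: cellular ATP luminescence as a viability measure; series mostly up to about 58 µM; nearly all actives have a fitted effect of over 70% in size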
# In short: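 Native S16 rat Schwann cells in DMEM/10% FBS without phenol red were incubated overnight, then exposed to compounds for 24 h at 37 °C/5% CO2. Viability was read as ATP luminescence (CellTiter-Glo), normalized to no-cell wells and DMSO (0%).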
# [6] = S16 Schwann cell PMP22 intronic element firefly luciferase assay (AID 624032); note: nearly all actives have a fitted effect of over 30% in size; note: potency is the fitted concentration of half-maximal effect
# In short: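 Rat S16 Schwann cells stably carrying firefly luciferase driven by a PMP22 intronic element, in 10% FBS, treated 24 h at 37 C. ONE-Glo luminescence normalized to PTC124 control and DMSO (0%); curves classed by r2, magnitude and activity.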
# [7] = S16 Schwann cell PMP22 intronic element beta-lactamase assay (AID 624044; calls by dose curve; note: nearly all actives have a fitted effect of over 15% in size)
# In short: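 Rat S16 Schwann cells with beta-Lac driven by a PMP22 intronic element, compound-treated 24 h at 37 °C. LiveBLAzer FRET B/G read: 460 nm normalized to potassium clavulanate vs DMSO; 535 nm FRET as viability; concentration-effect curves classified.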
# [8] = qHTS assay for small molecule antagonists of retinoid X receptor alpha signaling (AID 588546; active = well fitted inhibition curve with a large enough effect in the signal ratio, with a control signal flat, not every such curve was filed as active; the % refers to the signal ratio;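 note: cells stimulated with 9-cis-retinoic acid as agonist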); details: HEK293T RXRa-UAS-bla, beta-lactamase ratio, antagonist mode; measured here: W530 green channel, cytotoxicity proxy
# In short: (§1)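 Beta-lactamase reporter inhibition, read as CCF4 fluorescence ratio (ex 405, em 460/530 nm) after 2 h at RT. HEK293T UAS-bla cells, 2500/well, were stimulated with 9-cis-RA at 500 or 100 nM final alongside test compound for 18 h at 37 C.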
# [9] = molecular target: Retinoic acid receptor RXR-alpha (Homo sapiens) (UniProt P19793); assay: as above; details: HEK293T RXRa-UAS-bla, beta-lactamase ratio, antagonist mode
# In short: as §1
# [10] = qHTS of Trypanosoma Brucei Inhibitors: LOPAC Validation (AID 624147)
# In short: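 TbPYK + substrate in 50 mM TEA pH 7.2, 100 mM KCl, 10 mM MgCl2, 0.05% BSA, 0.01% Tween-20; cpd pinned; ADP 130 uM final; 45 min RT; Kinase-Glo Plus 10 min; luminescence endpoint.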
# Chain of Voltage-gated inwardly rectifying potassium channel KCNH2 (Homo sapiens) (Q12809 whole entry, looked up): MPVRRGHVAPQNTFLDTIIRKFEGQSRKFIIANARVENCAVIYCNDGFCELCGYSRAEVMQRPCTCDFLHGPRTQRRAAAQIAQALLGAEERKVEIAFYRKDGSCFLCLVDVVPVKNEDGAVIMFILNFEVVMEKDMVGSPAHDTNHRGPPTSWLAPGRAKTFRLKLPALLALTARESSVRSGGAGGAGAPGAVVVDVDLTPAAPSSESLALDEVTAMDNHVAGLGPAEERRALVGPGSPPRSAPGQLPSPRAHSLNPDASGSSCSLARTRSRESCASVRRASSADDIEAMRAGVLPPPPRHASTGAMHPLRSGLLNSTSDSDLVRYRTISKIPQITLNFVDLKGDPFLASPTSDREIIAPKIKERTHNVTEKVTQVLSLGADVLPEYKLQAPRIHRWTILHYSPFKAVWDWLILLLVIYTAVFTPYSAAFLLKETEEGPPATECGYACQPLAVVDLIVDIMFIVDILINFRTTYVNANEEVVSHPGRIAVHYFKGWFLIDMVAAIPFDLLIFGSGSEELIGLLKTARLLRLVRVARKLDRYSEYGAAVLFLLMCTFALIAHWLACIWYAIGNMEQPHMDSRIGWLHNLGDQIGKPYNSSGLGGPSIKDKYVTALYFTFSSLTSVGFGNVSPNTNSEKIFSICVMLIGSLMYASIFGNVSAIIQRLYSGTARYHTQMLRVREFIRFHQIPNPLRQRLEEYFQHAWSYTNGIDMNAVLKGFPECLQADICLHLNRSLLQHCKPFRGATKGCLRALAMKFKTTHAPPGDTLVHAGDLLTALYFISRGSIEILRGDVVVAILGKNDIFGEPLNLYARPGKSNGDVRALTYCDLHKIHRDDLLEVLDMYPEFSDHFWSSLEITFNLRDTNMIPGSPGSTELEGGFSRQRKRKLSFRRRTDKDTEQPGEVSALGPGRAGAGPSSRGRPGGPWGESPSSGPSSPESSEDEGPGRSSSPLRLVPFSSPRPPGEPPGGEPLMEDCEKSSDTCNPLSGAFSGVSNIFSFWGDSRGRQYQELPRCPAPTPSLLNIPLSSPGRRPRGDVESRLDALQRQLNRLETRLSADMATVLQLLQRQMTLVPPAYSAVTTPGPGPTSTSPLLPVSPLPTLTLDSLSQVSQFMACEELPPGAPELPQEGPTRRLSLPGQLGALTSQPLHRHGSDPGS
# Chain of Thyroid hormone receptor beta (Homo sapiens) (P10828 whole entry, looked up): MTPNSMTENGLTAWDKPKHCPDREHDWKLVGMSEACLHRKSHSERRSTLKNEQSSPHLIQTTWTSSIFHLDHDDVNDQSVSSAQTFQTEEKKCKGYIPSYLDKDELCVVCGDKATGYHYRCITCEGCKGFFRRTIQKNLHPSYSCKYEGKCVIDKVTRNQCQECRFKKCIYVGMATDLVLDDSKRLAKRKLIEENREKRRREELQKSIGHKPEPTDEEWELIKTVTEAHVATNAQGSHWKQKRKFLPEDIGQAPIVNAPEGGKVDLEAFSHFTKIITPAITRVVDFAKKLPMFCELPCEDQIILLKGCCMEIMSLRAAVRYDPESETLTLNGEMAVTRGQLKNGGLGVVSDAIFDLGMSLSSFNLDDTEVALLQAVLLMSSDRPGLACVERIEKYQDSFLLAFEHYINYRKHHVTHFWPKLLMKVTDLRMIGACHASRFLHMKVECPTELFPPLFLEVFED
# Chain of Retinoic acid receptor RXR-alpha (Homo sapiens) (P19793 whole entry, looked up): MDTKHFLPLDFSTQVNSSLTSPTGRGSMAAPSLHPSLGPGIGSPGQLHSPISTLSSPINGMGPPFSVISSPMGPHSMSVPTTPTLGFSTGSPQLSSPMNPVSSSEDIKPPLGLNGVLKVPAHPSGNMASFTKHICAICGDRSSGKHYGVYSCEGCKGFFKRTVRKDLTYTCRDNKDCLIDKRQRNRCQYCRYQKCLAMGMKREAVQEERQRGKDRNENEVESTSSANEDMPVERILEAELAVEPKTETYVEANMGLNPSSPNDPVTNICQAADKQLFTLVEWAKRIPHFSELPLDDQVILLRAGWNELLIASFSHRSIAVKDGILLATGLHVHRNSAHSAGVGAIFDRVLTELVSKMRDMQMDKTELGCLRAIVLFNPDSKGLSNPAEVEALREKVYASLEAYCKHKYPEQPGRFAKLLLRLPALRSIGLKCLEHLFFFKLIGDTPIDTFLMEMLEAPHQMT
# Chain of Luciferin 4-monooxygenase (Photinus pyralis) (P08659 whole entry, looked up): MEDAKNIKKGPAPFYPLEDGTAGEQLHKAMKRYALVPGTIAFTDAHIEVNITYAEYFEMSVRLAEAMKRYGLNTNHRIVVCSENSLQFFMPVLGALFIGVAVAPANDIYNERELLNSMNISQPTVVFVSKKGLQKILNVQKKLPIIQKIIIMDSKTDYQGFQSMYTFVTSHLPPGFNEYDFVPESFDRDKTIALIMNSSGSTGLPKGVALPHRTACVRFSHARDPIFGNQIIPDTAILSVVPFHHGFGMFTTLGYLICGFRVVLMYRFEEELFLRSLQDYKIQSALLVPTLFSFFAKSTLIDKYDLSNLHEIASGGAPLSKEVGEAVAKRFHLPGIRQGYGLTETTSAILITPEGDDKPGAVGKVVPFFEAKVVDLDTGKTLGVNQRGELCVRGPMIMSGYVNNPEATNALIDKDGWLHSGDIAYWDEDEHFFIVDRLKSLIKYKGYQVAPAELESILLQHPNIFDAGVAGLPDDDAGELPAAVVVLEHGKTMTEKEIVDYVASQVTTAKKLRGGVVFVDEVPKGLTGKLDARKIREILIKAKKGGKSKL
smiles,measurement,setting,value
COP(=S)(OC)SCN1C(=O)c2ccccc2C1=O,outcome,[1],inactive
same,activity change % (negative = inhibition),[2],-12.6% (inactive)
same,Potency,[3],inactive
same,Potency,[4],inactive
same,outcome,[5],inactive
same,Potency,[6],inactive
same,outcome,[7],inactive
Nc1ccccc1C(=O)O,outcome,[1],inactive
same,max response,[8],-6.42%
same,max response,[9],6.99% (inactive)
same,activity change % (negative = inhibition),[2],18% (inactive)
same,Potency,[3],inactive
same,Potency,[4],inactive
same,outcome,[5],inactive
NC1=NC(=O)C(c2ccccc2)O1 (stereo not given),Potency,[3],inactive
Nc1nc(N)nc(NC2CC2)n1,outcome,[1],inactive
same,max response,[8],-17.8%
same,max response,[9],6.27% (inactive)
same,activity change % (negative = inhibition),[2],-23% (inactive)
same,Potency,[3],inactive
same,Potency,[4],inactive
same,outcome,[5],inactive
same,Potency,[6],inactive
C[C@@H](N)[C@@H](O)c1ccccc1,Potency,[3],inactive
CCOC(=O)CC(SP(=S)(OC)OC)C(=O)OCC (stereo not given),outcome,[1],inactive
same,max response,[8],12.5% and 3.13% and -23.2%
same,max response,[9],-24.3% (inactive) and -13.6% (inactive) and -13.7% (inactive)
same,activity change % (negative = inhibition),[2],-33.5% (inactive)
same,Potency,[3],inactive
same,Potency,[4],inactive
same,outcome,[5],inactive
same,Potency,[6],inactive
Nc1ccccc1,outcome,[1],inactive
same,max response,[8],-11.1%
same,max response,[9],4.87% (inactive)
same,activity change % (negative = inhibition),[2],-1.42% (inactive)
same,Potency,[3],inactive
same,Potency,[4],inactive
CCOP(=S)(OCC)Oc1ccc2c(C)c(Cl)c(=O)oc2c1,outcome,[1],inactive
same,Potency,[3],inactive
same,Potency,[4],inactive
same,outcome,[5],inactive
same,Potency,[6],8.09 µM (active)
same,outcome,[7],inactive
[N-]=[N+]=CC(=O)OC[C@H](N)C(=O)O,outcome,[1],inactive
same,max response,[8],-15.7%
same,max response,[9],7.74% (inactive)
same,activity change % (negative = inhibition),[2],10.8% (inactive)
Oc1ccc(Cl)cc1,outcome,[1],inactive
same,max response,[8],-7.58%
same,max response,[9],-3.06% (inactive)
same,activity change % (negative = inhibition),[2],-0.268% (inactive)
same,Potency,[3],inactive
same,Potency,[4],inactive
same,outcome,[5],inactive
same,Potency,[6],inactive
O=C1c2ccccc2C(=O)C1C(=O)C(c1ccccc1)c1ccccc1,outcome,[1],inactive
same,max response,[8],-10.9%
same,max response,[9],13.2% (inactive)
same,activity change % (negative = inhibition),[2],3.48% (inactive)
same,Potency,[3],inactive
same,Potency,[4],inactive
same,Potency,[6],inactive
same,outcome,[7],inactive
O=P1(N(CCCl)CCCl)NCCCO1 (stereo not given),outcome,[1],inactive
same,max response,[8],-4.41% and 6%
same,max response,[9],8.47% (inactive) and -0.0175% (inactive)
same,activity change % (negative = inhibition),[2],-0.786% (inactive)
same,Potency,[3],inactive
same,Potency,[4],inactive
same,outcome,[5],inactive
same,Potency,[6],inactive
same,outcome,[10],inactive
c1ccc(CN2CCNCC2)cc1,Potency,[4],inactive
CN(C)CCc1c[nH]c2cccc(OP(=O)(O)O)c12,Potency,[4],inactive
CC(C)N(CCC(C(N)=O)(c1ccccc1)c1ccccn1)C(C)C (stereo not given),outcome,[10],inactive
CNCC(=O)c1ccc(O)c(O)c1,Potency,[4],inactive
Cn1c(=O)c2[nH]cnc2n(C)c1=O,Potency,[6],inactive
COC(=O)C(Cl)C(=O)OC,Potency,[4],inactive
O=c1oc2ccccc2c(O)c1Cc1c(O)c2ccccc2oc1=O,Potency,[4],inactive
same,outcome,[5],inactive
same,Potency,[6],inactive
CN1C(=O)COc2c(C(=O)NC3CN4CCC3CC4)cc(Cl)cc21 (stereo not given),Potency,[4],inactive
same,outcome,[5],inactive
same,Potency,[6],inactive
CCCN(CCC)C(=O)Cc1c(-c2ccc(Cl)cc2)nc2ccc(Cl)cn12,Potency,[4],inactive
CC(C)(C)c1ccc(O)cc1,Potency,[4],inactive
same,outcome,[5],inactive
same,Potency,[6],inactive
COc1cc(CCN)cc(OC)c1OC,Potency,[4],inactive
O=C1Nc2ccc(Cl)cc2C(c2ccccc2Cl)=NC1O (stereo not given),Potency,[4],inactive
same,Potency,[6],inactive
same,outcome,[7],inactive
C[C@]12CCC(=O)C=C1CC[C@@H]1[C@H]3CC[C@](C)(O)[C@@]3(C)CC[C@@H]12,Potency,[4],inactive
CC(NC(C)(C)C)C(=O)c1cccc(Cl)c1 (stereo not given),outcome,[10],inactive
CCC1(c2ccc(N)cc2)CCC(=O)NC1=O (stereo not given),Potency,[3],inactive
same,outcome,[10],inactive
CC(Cc1ccccc1)NCCn1cnc2c1c(=O)n(C)c(=O)n2C (stereo not given),Potency,[4],inactive
CCN(CC)CCc1c[nH]c2ccccc12,Potency,[4],inactive
C=CCc1ccc(O)c(OC)c1,Potency,[6],inactive
COc1ccc2c(c1OC)C(=O)O[C@H]2[C@@H]1c2cc3c(cc2CCN1C)OCO3,Potency,[4],inactive
same,outcome,[5],inactive
same,Potency,[6],inactive
same,outcome,[7],inactive
same,outcome,[10],inactive
COc1cc(CC(C)N)cc(OC)c1OC (stereo not given),Potency,[4],inactive
CCN[C@@H](C)Cc1cccc(C(F)(F)F)c1,Potency,[4],inactive
NC(=O)CC[C@@H]1NC(=O)[C@H](Cc2ccccc2)NC(=O)[C@H](Cc2ccc(O)cc2)NC(=O)[C@@H](N)CSSC[C@@H](C(=O)N2CCC[C@H]2C(=O)N[C@@H](CCCN=C(N)N)C(=O)NCC(N)=O)NC(=O)[C@H](CC(N)=O)NC1=O,Potency,[6],inactive
Cc1ncsc1CCCl,Potency,[4],inactive
same,outcome,[5],inactive
same,Potency,[6],inactive
same,outcome,[10],inactive
O=C1Nc2ccc(Cl)cc2C(c2ccccc2)=NC1O (stereo not given),Potency,[4],inactive
same,outcome,[5],inactive
same,Potency,[6],inactive
same,outcome,[7],inactive
CN1C(=O)C(O)N=C(c2ccccc2)c2cc(Cl)ccc21 (stereo not given),Potency,[4],inactive
same,outcome,[5],inactive
same,Potency,[6],inactive
same,outcome,[7],inactive
C[C@]12CC[C@@H]3c4ccc(OC(=O)N(CCCl)CCCl)cc4CC[C@H]3[C@@H]1CC[C@@H]2OP(=O)(O)O,Potency,[4],inactive
O=C(O[C@H]1CN2CCC1CC2)N1CCc2ccccc2[C@@H]1c1ccccc1,Potency,[6],inactive
CCN(CC)C(=O)[C@@H]1C=C2c3cccc4[nH]cc(c34)C[C@H]2N(C)C1,Potency,[4],inactive
COc1cccc(C(=O)CCN[C@@H](C)[C@H](O)c2ccccc2)c1,Potency,[4],inactive
COCCCOc1ccnc(CS(=O)c2nc3ccccc3[nH]2)c1C (stereo not given),Potency,[6],inactive
CC(C)COC(=O)c1ccc(N)cc1,Potency,[6],inactive
C[C@H](N)C(=O)c1ccccc1,Potency,[4],inactive
CCc1cc2c(s1)-n1c(C)nnc1CN=C2c1ccccc1Cl,Potency,[4],inactive
CCN[C@@H](C)Cc1ccccc1,Potency,[4],inactive
CN=C(NC#N)NCCSCc1nc[nH]c1C,Potency,[6],inactive
Clc1cccc(SC2CCNCC2)n1,Potency,[4],inactive
same,outcome,[7],inactive
O=C(Nc1ccc(Br)cc1)c1cc(Br)cc(Br)c1O,Potency,[4],11.4 µM (active)
same,Potency,[6],inactive
same,outcome,[7],inactive
